The whole screen tested about 190,000 compounds, of which about 1,300 (0.68%) were called active. This excerpt belongs to a sample that is enriched for actives. A number with no mark means an inactive call. Rule as the data show it: active = inhibition above about 50%; inactive = the rest.
The compounds below were run against Mannose-6-phosphate isomerase (Homo sapiens) (UniProt P34949) (assay: MPI inhibition at elevated mannose 6-phosphate – biochemical, fluorescence intensity, high mannose 6-phosphate, primary screen (AID 1220)). Conditions: recombinant PMI enzyme, coupled fluorescence intensity; at 20 µM; stronger effect = higher value.
Mannose-6-phosphate isomerase (Homo sapiens), sequence (P34949 whole entry, looked up): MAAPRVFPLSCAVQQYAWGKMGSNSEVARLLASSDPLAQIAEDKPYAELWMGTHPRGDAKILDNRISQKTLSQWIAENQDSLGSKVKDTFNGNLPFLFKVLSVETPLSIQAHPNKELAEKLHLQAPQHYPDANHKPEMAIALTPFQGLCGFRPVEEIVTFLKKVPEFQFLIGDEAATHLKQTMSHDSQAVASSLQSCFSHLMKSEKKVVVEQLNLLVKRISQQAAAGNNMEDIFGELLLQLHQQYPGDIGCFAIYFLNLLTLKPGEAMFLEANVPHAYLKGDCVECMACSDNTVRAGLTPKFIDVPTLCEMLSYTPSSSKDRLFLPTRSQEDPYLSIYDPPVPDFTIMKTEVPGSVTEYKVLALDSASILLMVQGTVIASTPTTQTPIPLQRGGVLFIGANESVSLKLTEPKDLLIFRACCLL
In the case of `Cc1ccc(C)c(OCC(=O)N/N=C/c2ccsc2)c1`, the inhibition is reported as 3%. `COc1cc(C(=O)NCCSc2ccc(Br)cc2)cc(OC)c1OC` showed an inhibition of 5.3%. With `C=CCNC(=O)c1ccc2c(c1)nnn2C` the inhibition was 3.7%. `COc1ccc(N2CSC3=C(C#N)C(c4cc(OC)ccc4OC)CC(=O)N3C2)c(OC)c1` (stereo not drawn) was tested, and the inhibition was 55.5% (active). For `COc1ccc(C(=O)Oc2cccc3cccnc23)cc1[N+](=O)[O-]`, the inhibition was 51.9% (active). `O=c1c2c(nc3nc(NCc4ccccc4Cl)[nH]n13)CCC2` was tested, and the inhibition was -5.2%. For `Cc1ccc(C)n1-c1ccc(N(C)C)cc1`, the inhibition was 66.1% (active). In the case of `COc1ccc(NC(=O)Nc2cc(NC(=O)Nc3ccc(OC)cc3)c(C)nc2C)cc1`, the inhibition is reported as -8.6%. `O=C(/C=C/c1ccccc1)NC1CCS(=O)(=O)C1` (stereo not drawn) was tested, and the inhibition was -10.3%. `N#CC1=C(N)Oc2[nH]c(=S)[nH]c(=O)c2C12C(=O)Nc1ccccc12` (stereo not drawn) was tested, and the inhibition was 46.2%. In the case of `c1ccc2sc(N3CCOCC3)nc2c1`, the inhibition is reported as -4.3%. In the case of `Cc1ccc(OCCOc2ccc(Br)cc2/C=N\NC(N)=O)cc1`, the inhibition is reported as 4%. `CC(C)(CO)Nc1ccc([N+](=O)[O-])cc1[N+](=O)[O-]` gave an inhibition of 0.9%. `CN(C)c1ccc(NC(=O)Nc2cccc3ccccc23)cc1` gave an inhibition of 25.8%. Compound `Nn1c(SCc2ccccc2)nc2c(cnn2-c2ccccc2)c1=O` has an inhibition of 4.9%. `CCOC(=O)N1CCC(NS(=O)(=O)c2ccc3c(c2)CCN3C(C)=O)CC1` showed an inhibition of 2.5%. For `COc1cccc(N=Cc2ccc(O)cc2O)c1`, the inhibition was 52.5% (active). In the case of `CCN1C(=O)C(C)S/C1=N\S(=O)(=O)c1ccc(Cl)s1` (stereo not drawn), the inhibition is reported as -0.5%. For `COc1ccc(C(=O)C2C(c3ccc(-c4ccccc4[N+](=O)[O-])o3)NC(=O)NC2(O)C(F)(F)F)cc1` (stereo not drawn), the inhibition was 43.4%. With `CCCCNC(=S)N(C)/N=C/c1c(C)[nH]c2ccccc12` the inhibition was 9.5%. For `Nc1nc(SCC(=O)NCC2CCCO2)n[nH]1` (stereo not drawn), the inhibition was 5.9%. With `FC(F)Oc1ccc(/C=N/c2c(-c3ccc(OC(F)F)cc3)nc3n2CCS3)cc1` the inhibition was 1.9%. `O=S(=O)(c1ccccc1)N1CCN=C1SCc1ccccc1` gave an inhibition of -2.3%. `O=C(Cn1cnc2ccccc2c1=O)NCCC(=O)Nc1ccc2c(c1)OCCO2` was tested, and the inhibition was -6.6%. `COc1cc(CN2CCC(C(=O)N3CCN(c4ccccc4F)CC3)CC2)cc(OC)c1OC` was tested, and the inhibition was 9.1%. Compound `COc1ccc(/C=C/C(=O)c2ccoc2)cc1` has an inhibition of 3.7%. With `CCCC(=O)NC(c1ccco1)c1cc([N+](=O)[O-])c2cccnc2c1O` (stereo not drawn) the inhibition was 7.9%. In the case of `Cc1ccc(S(=O)(=O)c2c(N)n(NC(=O)c3ccco3)c3nc4ccccc4nc23)cc1`, the inhibition is reported as -41.3%. Work on `C=CCn1c(SCC(=O)Nc2ccccc2)nnc1-c1cccc(S(=O)(=O)N2CCOCC2)c1` yielded an inhibition of 3.2%. For `Cc1ccc(N=C2NC(=O)c3cc([N+](=O)[O-])ccc32)cc1`, the inhibition was 6.9%. In the case of `COc1cc(/C=C(\C#N)c2nc3ccc(C)cc3[nH]2)cc([N+](=O)[O-])c1O`, the inhibition is reported as 64.5% (active). Work on `O=C(CN1CCOCC1)Nc1ccc2c(c1)OCO2` yielded an inhibition of 4.7%. `O=[N+]([O-])/C=C/c1c(OCc2ccccc2)ccc2ccccc12` was tested, and the inhibition was 3.1%. `Cc1cc(C)c2c(N)c(C(=O)NNC(=O)c3ccccc3)sc2n1` was tested, and the inhibition was 2.3%. `Cc1ccc(-n2c(-c3ccncc3)n[nH]c2=S)c(C)c1` gave an inhibition of 3.7%. Compound `CCCC(=Nc1ccc(N)cc1)C1=C(O)C(C(=O)OC)C(C)(C)CC1=O` (stereo not drawn) has an inhibition of 28.8%. In the case of `CCNC1=C(Cl)C(=O)c2ccccc2C1=O`, the inhibition is reported as 15.6%. In the case of `Oc1c(C(c2ccccn2)N2CCCCC2)cc(Cl)c2cccnc12` (stereo not drawn), the inhibition is reported as 32.5%. Work on `O=C1C2C3C=CC(CC3)C2C(=O)N1/N=C/c1ccc(O)c(O)c1` (stereo not drawn) yielded an inhibition of -11.1%. In the case of `COc1ccc2nc(C)cc(SCC(=O)NNC(=O)COc3cccc4ccccc34)c2c1`, the inhibition is reported as -3%. Compound `COC(=O)c1ccccc1NC(=O)c1ccc(-c2cccc(Cl)c2)o1` has an inhibition of 6.9%. For `CC1(C)CC(=O)C2=C(C1)N(c1cccnc1)C(N)=C(C#N)C2c1cccs1` (stereo not drawn), the inhibition was 53.9% (active). `Cc1ccc(S(=O)(=O)Cn2nnnc2C(C)N2CCN(C(=O)c3ccco3)CC2)cc1` (stereo not drawn) gave an inhibition of 11.7%. With `COC(=O)Nc1sc2c(c1C(N)=O)CCC(C)C2` (stereo not drawn) the inhibition was 59.6% (active). Work on `Cc1ccccc1-n1c(=O)cc(N2CCC3(CC2)OCCO3)[nH]c1=O` yielded an inhibition of 7%. In the case of `CC1=CC(C)(C)Nc2ccccc21`, the inhibition is reported as 23.6%. With `CC(/C=N/Nc1nc(C)cc(=O)[nH]1)=C\c1ccccc1` the inhibition was -78.9%. `CCN(CC)C(=O)c1ccc2c(c1[N+](=O)[O-])C(=O)c1ccccc1C2=O` was tested, and the inhibition was 29.5%. `COC(=O)c1oc2ccccc2c1NC(=O)CN1CCCC1` showed an inhibition of 6.8%. `COc1ccc(N2C(=O)CSC(c3ccccc3)C2=O)cc1` (stereo not drawn) gave an inhibition of 4.1%. Work on `CNc1oc(-c2ccc(Cl)cc2)nc1C#N` yielded an inhibition of 0.9%. `O=C(CCNc1ccc(F)cc1)c1cccc([N+](=O)[O-])c1` gave an inhibition of 48.4%. `Cn1cc(/C=N\O)nc2c(=O)n(-c3ccccc3)c(=O)nc1-2` was tested, and the inhibition was 56.5% (active). In the case of `CSCCNC(=O)c1ccc(OC2CCN(CCc3ccccc3)CC2)cc1`, the inhibition is reported as -9.3%. `O=C1c2ccccc2C(=O)c2c1ccc1c(=O)n(-c3ccccc3)[nH]c21` showed an inhibition of 30.4%. With `Cc1ccc(NS(=O)(=O)c2ccc(Br)s2)nc1` the inhibition was 66.2% (active). `O=C(NCC1CCCO1)c1coc2nc3ccccc3nc12` (stereo not drawn) gave an inhibition of -9.5%. `CN(C)S(=O)(=O)c1ccc(NC(=S)NC(=O)Cc2ccccc2)cc1` was tested, and the inhibition was -3.1%. `O=[N+]([O-])c1cccc(S(=O)(=O)c2cccc([N+](=O)[O-])c2)c1` was tested, and the inhibition was -1.5%. Work on `COc1ccc(/C=N/S(=O)(=O)CCc2ccccc2)c(OC)c1` yielded an inhibition of 7.5%. For `CC(=O)N1CCN(C(=S)c2cccc([N+](=O)[O-])c2)CC1`, the inhibition was -0.6%. Compound `CCCN1Cc2cccc(C(=O)N3CCN(c4ccccc4)CC3)c2C1=O` has an inhibition of 1%. For `S=C(NCCc1ccncc1)Nc1cccc2ccccc12`, the inhibition was 18.9%. With `N#Cc1cc([N+](=O)[O-])ccc1N1CCN(c2ccccc2O)CC1` the inhibition was 10.8%. `CC1CCC(NC(=O)Cn2cc3c(n2)CCCC3)CC1` (stereo not drawn) gave an inhibition of 3.7%. `CCOc1cc(/C=C2/N=C(C)C(C(=O)OC)=C2O)ccc1O` gave an inhibition of 31.3%. Work on `CC1Cc2ccccc2N1c1ncnc2c1nnn2Cc1ccccc1Cl` (stereo not drawn) yielded an inhibition of -1.3%. In the case of `Cc1cc(/C=C2\SC(N)=NC2=O)c(C)n1-c1ccc(F)cc1`, the inhibition is reported as 32.4%. With `COc1cc(C2C(C#N)=C(C)NC3=C2C(=O)CC(C)(C)C3)cc(OC)c1O` (stereo not drawn) the inhibition was 66.5% (active). Work on `CCOC(=O)C1=C(N)N2C(=O)C(C)SC2=C(C(=O)OC)C1c1cccc(OC)c1` (stereo not drawn) yielded an inhibition of 2.8%. In the case of `NC(=O)c1c(NC(=S)Nc2ccc(F)cc2)sc2c1CCCC2`, the inhibition is reported as 2.3%. `C#CCNC(=O)C1CCN(c2ccc(S(=O)(=O)N3CCOCC3)cc2Cl)CC1` gave an inhibition of -1.4%. With `NC(=O)C1CCN(C(=O)C2CCN(S(=O)(=O)c3ccccc3)CC2)CC1` the inhibition was 5%. With `O=c1c2ccccc2sn1-c1cc(S(=O)(=O)N2CCOCC2)ccc1N1CCCC1` the inhibition was 77.3% (active). In the case of `CC/C(=N/OC(=O)c1cccc(C)c1)C(=O)c1cccs1`, the inhibition is reported as -0.6%. `COc1cc(C2/C(=C(\O)c3ccc4c(c3)CC(C)O4)C(=O)C(=O)N2CCCn2ccnc2)ccc1O` (stereo not drawn) was tested, and the inhibition was 54.7% (active). In the case of `CCCCN1C(=O)C(O)=C(C(C)=O)C1c1ccccc1` (stereo not drawn), the inhibition is reported as -7.7%. For `O=C(C1=C(c2ccccc2)C(=O)c2ccccc2C1=O)c1ccccc1`, the inhibition was 71.6% (active). Work on `Cc1nc2c([N+](=O)[O-])c(C)c(C)cc2[nH]1` yielded an inhibition of 4.2%. `COc1ccc(CCn2c(N)c(C(=O)NCc3ccco3)c3nc4ccccc4nc32)cc1` gave an inhibition of 48.2%. `O=C(Cn1cnc2ccccc2c1=O)Nc1ccc2c(c1)OCO2` showed an inhibition of 1%. `Cc1cc(C)c(S(=O)(=O)Cc2ccccc2)c(=O)[nH]1` was tested, and the inhibition was -13%. Compound `CN(C)S(=O)(=O)c1cccc(N2C(=O)CC3(CCCCC3)CC2=O)c1` has an inhibition of 0.9%. `CC(c1ccccc1)n1cc(C(=O)NCCN2CCOCC2)nn1` (stereo not drawn) gave an inhibition of -7.2%. With `CCOc1cc(C2C(C#N)=C(N)Oc3n[nH]c(-c4ccncc4)c32)cc([N+](=O)[O-])c1O` (stereo not drawn) the inhibition was 24.5%. `CCCCn1c2nc3ccccc3nc2c2c(=O)n(CCC)cnc21` gave an inhibition of 7.3%. In the case of `c1ccc2cc3c(NCCN4CCOCC4)ccnc3cc2c1`, the inhibition is reported as 57% (active). `c1ccc(COCCN2CCN(CCOCc3ccccc3)CC2)cc1` showed an inhibition of 3.2%. `CC(=O)NC(Cc1cc(C)ccc1C)C(=O)N1CCN(C(=O)c2ccccc2Br)CC1` (stereo not drawn) showed an inhibition of -3.4%. `CN(CC(=O)Nc1ccc(N2CCOCC2)cc1)C(=O)C1CCCC1` showed an inhibition of 9.6%. `COc1ccc(OCC(=O)NC(CC(=O)O)c2ccc(OC)c(OC)c2)cc1` (stereo not drawn) showed an inhibition of -11.4%. `O=C(O)c1[nH]c2ccccc2c1C=NCc1ccccc1Cl` gave an inhibition of -5%. With `CCCNC(=O)Nc1cc(OCC)c(N2CCOCC2)cc1OCC` the inhibition was 58.7% (active).
